High-throughput results deposited in PubChem by National Center for Advancing Translational Sciences (NCATS).
AMA1-RON2 inh – qHTS for Inhibitors of AMA1-RON; Towards Development of Antimalarial Drug Lead: Primary Screen. Plasmodium falciparum AMA1 (3D7) - RON2 peptide interaction. AlphaScreen AMA1-biotinylated RON2 peptide binding. Potency, µM (top dose mostly 58.2 µM), inactives show top-dose activity change, negative = inhibition, actives largely listed as inhibitors. actives 0.2% (n = 360,000);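 also: 0% = vehicle wells and -100% = peptide control; nearly all actives have a fitted effect of over 45% in size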
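AMA1 (3D7) with his tag at 25 nM final met compounds first, then biotinylated RON2 peptide at 25 nM; detection used donor plus acceptor beads, 10 µg/mL apiece, read by AlphaScreen after 30 min at room temperature.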
HCV inh – qHTS Assay for Inhibitors of Hepatitis C Virus (HCV); Huh7.5.1 HCVcc-Cre infection, luciferase reporter, 44 h; actives 3.4% (n = 340,000); Potency, µM (series often up to 41.8 µM), inactives show at the highest dose activity change, negative = inhibition, hits mostly inhibitors
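Reporter virus HCVcc-Cre (~0.5 moi) infects cells exposed to compound; seeding density 1,000 cells/well with 4 h settling beforehand. Luminescence, 15 sec read, taken 44 h post-infection following a 15 min RT substrate incubation.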
Pf growth 48h – Primary qHTS for delayed death inhibitors of the malarial parasite plastid, 48 hour incubation. P. falciparum luciferase growth in erythrocytes, 48 h. Potency, µM (top dose mostly 28.7 µM), without a hit: at the top dose activity change, negative = inhibition, usual class: inhibitors. actives 5.9% (n = 310,000). AID 504832, 2011
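Luciferase-expressing parasites in RBCs, 2% Hct / 0.1% parasitemia final; RPMI 1640 + 0.5% Albumax; 37 C, 5% CO2, one generation; luminescence read-out, lower signal = inhibition.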
Pf growth 96h – Primary qHTS for delayed death inhibitors of the malarial parasite plastid, 96 hour incubation. P. falciparum luciferase reporter growth, 96 h. Potency, µM (highest dose often 28.7 µM), for the others: top-dose activity change, negative = inhibition, actives largely listed as inhibitors. actives 6.9% (n = 320,000). AID 504834, 2011
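96 h incubation, 37 C, 5% CO2, of luciferase-reporter P. falciparum-infected RBCs (2% hematocrit, 0.05% parasitemia final) with test compounds; endpoint luminescence.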
* marks the source's active call; other numbers are inactive results; ? = inconclusive; . = not tested or not shown; [ ] = another dose, or the depositor's remark. In the library only some 11% were active in any assay of this set; here they are far more common. Calls follow the shape of the dose curve; as a rule, active = well fitted curve in the direction sought with a large enough effect; inconclusive = small, poorly fitted or top-dose-only effect, or another doubt; inactive = no such curve, though single readings can be large; an effect the other way counts as inactive or inconclusive. Unless noted, % is scaled to controls: 0 for no effect and ±100 for the full control effect; potency is read from the fitted curve at half-maximal effect.

SMILES	AMA1-RON2 inh	HCV inh	Pf growth 48h	Pf growth 96h
COc1ccc([C@H]2CC(=O)C=C(c3cccc(CO)c3)C2)cc1OC	-2.1%	-20.6%	?	?
CN(c1ccccc1)S(=O)(=O)c1cccc(NC(=O)C2=NN(c3ccccc3)C(=O)CC2)c1	-2.4%	15.8µM*	.	.
O=C(N/N=C/c1ccc2c(c1)OCO2)C(=O)Nc1cccc(Cl)c1	19.8%	8.1%	23.9%	-11.6%
Cc1ccc(C2=C/C(=C/c3cccnc3)C(=O)O2)c(C)c1	25.3%	4.9%	34.1%	0.0%
O=C1Nc2ccccc2N(C(=O)c2ccc(-c3ccccc3)cc2)C1c1nc2ccccc2[nH]1 (stereo not given)	71.2%	.	.	.
Cc1cc(-c2nn(-c3ccccc3F)cc2CN2CCC(C(N)=O)CC2)c(C)s1	-7.2%	6.8%	-1.8%	8.28µM*
Cc1noc(C)c1CSc1nc2sc3c(c2c(=O)n1C)CCCC3	-10.1%	?	.	1.65µM*
Cc1ccc(S(=O)(=O)N2CCOCC2)cc1NC(=O)COC(=O)c1cnc(Cl)c(Cl)c1	0.6%	-3.3%	7.2%	24.8%
CC(=O)Nc1ccc(NCCc2ccco2)cc1	-2.8%	.	.	.
CC1Cc2cc(-c3csc(NC(=O)Cc4ccccc4)n3)ccc2N1S(C)(=O)=O (stereo not given)	-7.3%	0.708µM*	.	?
CN1C(=O)N(c2ccccc2)C(Nc2nncs2)C1(C)C (stereo not given)	-1.6%	6.4%	0.8%	.
COc1ccc(CC(=O)Nc2ccc(F)c(F)c2F)cc1S(=O)(=O)N1CCOCC1	-4.8%	-0.8%	11.7µM*	?
Cc1sc2nc(CN3CCCC3)nc(N3CCC(C(N)=O)CC3)c2c1C	0.6%	?	.	9.28µM*
C=CCc1ccccc1OCC(O)CNC(C)C (stereo not given)	10.0%	?	13.5µM*	?
CCCCCCCC(=O)N/N=C/c1ccc([N+](=O)[O-])o1	-9.5%	?	?	?
Cc1sc2nc(C3CC3)nc(N3CCN(S(=O)(=O)c4ccc(F)cc4)CC3)c2c1C	0.0%	?	10.4µM*	15.8%
c1ccc2c(c1)nnn2-c1ncnc2sc3c(c12)CCCC3	11.8%	.	0.0%	3.29µM*
COc1ccc(C(=O)N2CCN(c3nc(C4CC4)nc4sc(C)c(C)c34)CC2)cc1	-14.6%	?	11.7µM*	-16.1%
N=c1n(Cc2ccc(Cl)cc2)c2ccccc2n1CC(O)COc1ccccc1 (stereo not given)	-13.6%	12.6µM*	?	-10.9%
Cc1cc(C)c(C)c(S(=O)(=O)N2CCN(C(=O)c3ccccc3OCc3c(C)noc3C)CC2)c1C	-2.8%	?	10.4µM*	13.1µM*
O=C(CCN1CCCCC1)c1cccc(Cl)c1	-15.1%	3.6%	.	.
Cc1ccc(-c2cc(C(=O)Nc3cccnc3)c3ccccc3n2)s1	30.5%	6.1%	2.62µM*	?
Cn1c(=O)c(C(=O)COC(=O)c2cc(-c3ccco3)nc3ccccc23)c(N)n(CC2CC2)c1=O	.	-17.3%[8.37 µM]	?	8.28µM*
CC(Sc1nc2ccccc2c(=O)n1C)C(=O)N(C)C1CCCCC1 (stereo not given)	1.5%	?	1.85µM*	?
CCc1ccc(C(C(=O)NC(C)(C)CC)N(Cc2ccco2)C(=O)Cn2nnc3ccccc32)cc1 (stereo not given)	-4.3%	?	11.7µM*	16.1%
SMILES	AMA1-RON2 inh	HCV inh	Pf growth 48h	Pf growth 96h
COC(=O)c1onc(-c2c(Cl)cccc2Cl)c1C(=O)OC	-8.7%	11.1%	?	31.9%
O=C(COC(=O)c1ccc([N+](=O)[O-])o1)Nc1ccc2c(c1)OCO2	5.1%	-7.5%	.	.
Cc1cccc(C)c1NC(=O)c1nc(S(=O)(=O)Cc2ccccc2)ncc1Cl	-10.5%	?	24.9%	?
COc1ccc(Oc2nc(-c3ccncc3)nc3ccccc23)cc1	9.6%	?	?	?
CCOC(=O)c1c(C)[nH]c(C)c1S(=O)(=O)NCCCN1CCOCC1	-5.3%	19.1%	12.0%	?
COc1ccccc1NC(=O)Cn1cc(C(=O)c2ccco2)c2ccccc21	4.6%	?	?	7.6%
CCO[C@H]1OC(C(=O)N2CCN(Cc3ccccc3)CC2)=C[C@@H](C2CCCCC2)[C@@H]1CCCO	-13.5%	-11.0%	?	1.65µM*
COc1ccc(C(=O)NCCNc2nc3ccc(C)cc3cc2C#N)cc1OC	8.4%	?	-2.4%	19.7%
COc1ccc(C(=O)NCC(=O)OCC(=O)N2N=C(c3ccc(Cl)cc3)CC2c2ccco2)cc1OC (stereo not given)	-7.6%	-1.8%	11.3%	19.9%
C=CCn1c(C)cc(-c2csc(NCC)n2)c1C	-20.6%	10µM*	?	?
COCCNC(=O)/C=C/c1c(Cl)cccc1Cl	-5.5%	-21.4%	29.9%	?
Cc1ccc(NC(=O)CN(C)CC(=O)Nc2sc3c(c2C(N)=O)CCC3)cc1	69.6%	?	?	?
Cc1cc(NC(=O)Nc2ccccc2F)ccc1Br	-7.9%	12.6µM*	426.8%	?
COc1cc(OC)cc(C(=O)Nc2ccc(S(=O)(=O)N3CCOCC3)cc2)c1	-7.8%	-6.5%	?	2.6%
Cc1ccsc1C1C=C(c2cccc(Br)c2)Nc2ncnn21 (stereo not given)	-1.0%	-22.9%	0.5%	11.7µM*
COC(=O)CCCCCCCCCC[N+]1(C)CCCCC1	9.5%[11.6 µM]	14.3%	3.7µM*	52.4%
COC(=O)c1c(-c2c(Cl)cccc2Cl)noc1NC(=O)NN1CCOCC1	3.2%	-3.3%	13.1µM*	1.31µM*
COc1cccc(CN(C(=O)Cc2c[nH]c3ccccc23)C(C(=O)NC2CCCCC2)c2ccc(C)o2)c1 (stereo not given)	-7.1%[2.32 µM]	?	13.1µM*	?
Cn1nnnc1Sc1ncnc2scc(-c3ccccc3Cl)c12	.	.	11.7µM*	1.65µM*
Cc1c(C(=O)NCc2ccc3c(c2)OCO3)oc2ccc(S(=O)(=O)N3CCCC3)cc12	-8.3%	?	11.7µM*	?
CCC1(c2ccc(F)cc2)NC(=O)N(CC(=O)NCC(=O)Nc2cccc(C)c2C)C1=O (stereo not given)	-3.0%	11.6%	-28.3%	1.6%
Cc1cc(C)c(-c2csc(NC(=O)C3=COCCO3)n2)cc1C	-7.7%	?	39.1%	14.6%
CN(CC(=O)Nc1cccc(F)c1)C(=O)c1ccc(C(=O)c2ccccc2)cc1	-21.8%	?	?	9.28µM*
Cc1ccc(OCC(=O)Nc2ccc3c(c2)nc(CCN2CCC(C)CC2)n3C)cc1	0.0%	12.6µM*	?	?
Cc1ccc(C2=NCCn3nc4cc([N+](=O)[O-])ccc4c32)cc1	35.3%	14.2%	?	-41.9%
